This is an account of results in PubChem BioAssay (NCI).

About 79,000 compounds went through this panel and 15% of them were active in at least one assay; those are over-represented in the sample as a whole. Calls of active or inactive are those of the source. Cut-off read from the data, not from the text of the source: active = growth inhibition above about 70%; inactive = the rest.

The assay is described as follows: NCI Yeast Anticancer Drug Screen. Data for the rad50 strain (AID 155).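 Note: 0% = growth of vehicle-only cultures of the same strain.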 Particulars: S. cerevisiae rad50 strain growth inhibition; at 50.0 µM; hits give high values. The method in brief: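 Compounds were tested on a yeast strain with an engineered DNA damage repair alteration; the reported value is growth inhibition normalised to vehicle treatment.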
On to `CC(CC(C#CCN(C)C)N(C)C)CC(C)(C)C` (stereo not drawn), for which the growth inhibition is -5.3% (inactive).
Turning to `CCCCCCCCCCNC(=O)C[n+]1cccc(C(=O)NCc2ccccc2)c1`, the growth inhibition was 99.5% (active).
In the case of `Cc1ccc(N2C(N)=C(C#N)C(C#N)(C#N)C2c2ccccc2)cc1` (stereo not drawn), the growth inhibition is 31.1% (inactive).
Turning to `O=[N+]([O-])c1cccc(Cl)c1C(Nc1nncs1)Nc1nncs1`, the growth inhibition is 55.5% (inactive).
In the case of `CCCC(C(=O)OCCNC1CCCCC1)c1ccccc1` (stereo not drawn) it was 71.3% (active); in that of `BrCc1ccc([Si](c2ccccc2)(c2ccccc2)c2ccc(CBr)cc2)cc1`, 48.1% (inactive); in that of `CCCCC(O)(c1ccccc1)C(O)(c1ccccc1)c1c(F)c(F)c(F)c(F)c1F` (stereo not drawn), 81.1% (active).
For `C/C=C\C=N\NC(N)=S` the value was 8.9% (inactive); for `NCCc1ccc2oc3cc(=O)c4ccccc4c-3nc2c1`, 45.4% (inactive); for `CC(C)=CCc1ccc(O)cc1`, -3.15% (inactive).
`CCCCCCCCCCCCCC/[N+]([O-])=C/c1ccc([N+](=O)[O-])o1`: the growth inhibition is 50.1% (inactive).
In the case of `Fc1ccc(CSC(=S)Nc2ccc(Br)cc2)cc1` it was 91.2% (active); in that of `C/C(=N\NC(=S)N1CCN(C2CCCCC2)CC1)c1ccccn1`, 99% (active); in that of `Cc1ccccc1N=Nc1sc(N)nc1-c1ccccc1`, 33.5% (inactive).
Take `CN(c1ccc(C(N)=O)cc1)c1c(O)c2ccccc2[nH]c1=O`: the growth inhibition was -27.9% (inactive).
For `Fc1ccc(CSC(=S)Nc2cccc(C(F)(F)F)c2)cc1` the value was 99.6% (active); for `COc1ccccc1C(C)c1ccc2ccccc2c1C(=O)O` (stereo not drawn), 94.6% (active).
In the case of `CNC(=O)OCc1c(-c2ccccc2)c(-c2ccccc2)n(-c2ccc(OC)cc2)c1COC(=O)NC` it was 36.1% (inactive).
